# Measured values as given in a collection of fitness landscapes (doi:10.1126/science.1257360).
# Whole data set: some 140,000 sequences, median “enrichment ratio after two sorts for PhoP signalling” near 0, cut for the highest 2% near 11. Only a selection was taken, and the highest values are over-represented in it overall.
# B1: PhoQ; a variant is named by its letters at X, in order, P23837 (parent)
# chain: MKKLLRLFFPLSLRVRFLLATAAVVLVLSLAYGMVALIGYSVSFDKTTFRLLRGESNLFYTLAKWENNKLHVELPENIDKQSPTMTLIYDENGQLLWAQRDVPWLMKMIQPDWLKSNGFHEIEADVNDTSLLLSGDHSIQQQLQEVREDDDDAEMTHSVAVNVYPATSRMPKLTIVVVDTIPVELKSSYMVWSWFIYVLSANLLLVIPLLWVAAWWSLRPIEALAKEVRELEEHNRELLNPATTRELTSLVRNLNRLLKSERERYDKYRTTLTDLTHSLKTPLXXLQXXLRSLRSEKMSVSDAEPVMLEQISRISQQIGYYLHRASMRGGTLLSRELHPVAPLLDNLTSALNKVYQRKGVNISLDISPEISFVGEQNDFVEVMGNVLDNACKYCLEFVEISARQTDEHLYIVVEDDGPGIPLSKREVIFDRGQRVDTLRPGQGVGLAVAREITEQYEGKIVAGESMLGGARMEVIFGRQHSAPKDE
# Variants of: B1
# Assay: enrichment ratio after two sorts for PhoP signalling (ratio (wild type AVST 3.29)); higher = more functional
# Conditions: with PhoP (E. coli)
row,Variant,enrichment ratio
1,PAIE,≤ 0.25
2,FSRF,≤ 0.25
3,SYCE,2.48
4,VEGN,≤ 0.25
5,RAVD,≤ 0.25
6,VDID,≤ 0.25
7,TPGG,≤ 0.25
8,QGCK,≤ 0.25
9,FQWS,≤ 0.25
10,QGYK,0.706
11,QGYI,17.5
12,FFGG,≤ 0.25
13,FFWS,≤ 0.25
14,QGYV,11.2
15,QGCI,19.5
16,QGGG,17.7
17,QGCS,≤ 0.25
18,QGWS,20.8
19,NSEV,≤ 0.25
20,GKAT,≤ 0.25
21,WHGN,≤ 0.25
22,NVPF,≤ 0.25
23,QPWS,≤ 0.25
24,QEWS,13.4

row,Variant,enrichment ratio
1,QRWS,≤ 0.25
2,QEYI,13.9
3,QGRA,≤ 0.25
4,MAFE,8.88
5,QGWI,22.5
6,QGDS,≤ 0.25
7,QEFA,0.476
8,STYI,≤ 0.25
9,MAFQ,24.4
10,MEFQ,3.08
11,RMEL,≤ 0.25
12,DLMW,≤ 0.25
13,PLYK,≤ 0.25
14,KDVS,≤ 0.25
15,RYGQ,≤ 0.25
16,QQYQ,≤ 0.25
17,NKEY,≤ 0.25
18,TTLW,≤ 0.25
19,VACH,≤ 0.25
20,ISIQ,≤ 0.25
21,QPGS,≤ 0.25
22,QGGS,14.5
23,QGWE,14.3
24,FCWE,≤ 0.25

row,Variant,enrichment ratio
1,FFWE,≤ 0.25
2,FFGS,≤ 0.25
3,FTRQ,≤ 0.25
4,DCTH,≤ 0.25
5,VFMI,≤ 0.25
6,SHFN,≤ 0.25
7,FRIN,≤ 0.25
8,TSNK,≤ 0.25
9,MMTC,≤ 0.25
10,TSTC,17.2
11,SPTC,≤ 0.25
12,TVTC,14.5
13,NSSC,≤ 0.25
14,KSSA,≤ 0.25
15,TSSC,12.8
16,KSSC,≤ 0.25
17,KSTC,≤ 0.25
18,TSSA,11.3
19,FSSA,≤ 0.25
20,NVLH,≤ 0.25
21,LSRG,≤ 0.25
22,REYW,≤ 0.25
23,PQTM,≤ 0.25
24,PVEK,≤ 0.25

row,Variant,enrichment ratio
1,SPEK,≤ 0.25
2,TVEK,13.3
3,PFML,≤ 0.25
4,SGNG,≤ 0.25
5,AKIM,4.82
6,TKQV,4.75
7,TKIV,11.9
8,TKIM,15.1
9,MKIM,≤ 0.25
10,TKIS,4.17
11,SEYW,≤ 0.25
12,QMAQ,≤ 0.25
13,QWLW,≤ 0.25
14,LLLD,≤ 0.25
15,NKIV,≤ 0.25
16,TKLA,4.75
17,AKLA,5.14
18,TKLS,19.9
19,AKLS,13.1
20,AILS,9.63
21,MKLS,≤ 0.25
22,QRQP,≤ 0.25
23,INTT,≤ 0.25
24,TEQI,15

row,Variant,enrichment ratio
1,NEQI,≤ 0.25
2,TEHN,11.9
3,TEQA,13.7
4,TEQH,3.62
5,TEQM,17.8
6,MEQI,≤ 0.25
7,MEHN,≤ 0.25
8,YYHN,≤ 0.25
9,NEQM,≤ 0.25
10,TEQP,≤ 0.25
11,AQQM,≤ 0.25
12,LPHR,≤ 0.25
13,ADGW,≤ 0.25
14,NDRR,≤ 0.25
15,IIAQ,≤ 0.25
16,SFDP,≤ 0.25
17,VFVP,≤ 0.25
18,TEEN,3.06
19,ADQI,≤ 0.25
20,TEYM,≤ 0.25
21,AQIY,24
22,IQIY,≤ 0.25
23,AKQI,≤ 0.25
24,TEQY,12.5

row,Variant,enrichment ratio
1,AQQI,14.3
2,TEGY,1.36
3,WQIY,≤ 0.25
4,TEQN,34.8
5,QEQY,≤ 0.25
6,DNYP,≤ 0.25
7,EFNV,≤ 0.25
8,FGIV,2.4
9,ALMP,≤ 0.25
10,MHTV,≤ 0.25
11,FMAD,≤ 0.25
12,GMNN,≤ 0.25
13,WNWL,≤ 0.25
14,STSI,8.26
15,SGDH,≤ 0.25
16,TVTG,15.3
17,SPTG,≤ 0.25
18,SSSI,15.2
19,SRSI,≤ 0.25
20,SGSI,15.9
21,KSTG,≤ 0.25
22,SQSI,16.7
23,SSSR,≤ 0.25
24,SSSK,≤ 0.25

row,Variant,enrichment ratio
1,SGSK,≤ 0.25
2,MQVF,1.6
3,KTET,≤ 0.25
4,FTCL,9.73
5,RLFE,≤ 0.25
6,YKMG,≤ 0.25
7,LISD,≤ 0.25
8,KSSI,≤ 0.25
9,SPSI,≤ 0.25
10,TLSI,18.6
11,SESI,12.7
12,TVSI,17.4
13,DDSI,≤ 0.25
14,FSSI,0.692
15,SESR,4.3
16,NVSI,≤ 0.25
17,LLSI,≤ 0.25
18,VLSI,≤ 0.25
19,TSSI,19.5
20,DSES,≤ 0.25
21,NHHT,≤ 0.25
22,VGTA,≤ 0.25
23,EQHP,≤ 0.25
24,LVPM,≤ 0.25

row,Variant,enrichment ratio
1,QFFS,≤ 0.25
2,TTNV,7.65
3,PFAG,≤ 0.25
4,DGGW,≤ 0.25
5,SNSK,≤ 0.25
6,SNSR,≤ 0.25
7,KLSI,≤ 0.25
8,WLSI,≤ 0.25
9,SNSI,12.4
10,SISI,19.1
11,KYSI,≤ 0.25
12,RISI,≤ 0.25
13,SLSI,12.7
14,MVAF,8.08
15,VNTQ,≤ 0.25
16,FEKW,≤ 0.25
17,RVKS,≤ 0.25
18,YPRG,≤ 0.25
19,SCPI,15.2
20,SCSR,6.9
21,SCGD,≤ 0.25
22,SCPM,7.6
23,SCPA,≤ 0.25
24,SCSK,14.3

row,Variant,enrichment ratio
1,PQKP,≤ 0.25
2,RTKL,≤ 0.25
3,YQFF,≤ 0.25
4,PSPG,≤ 0.25
5,QCSK,≤ 0.25
6,QCSN,17.6
7,QCSG,32
8,QCWG,1.24
9,GCSG,6.35
10,GCSN,3.22
11,YSWT,≤ 0.25
12,VTWY,≤ 0.25
13,LKQC,≤ 0.25
14,MYLH,≤ 0.25
15,YKYI,≤ 0.25
16,KDCA,≤ 0.25
17,LTCQ,≤ 0.25
18,TDCQ,20.3
19,ADCS,≤ 0.25
20,FDCA,≤ 0.25
21,TDCI,≤ 0.25
22,TDCA,14.6
23,TDCS,11.3
24,FDCQ,≤ 0.25

row,Variant,enrichment ratio
1,ERGV,≤ 0.25
2,TKWP,≤ 0.25
3,RGMY,≤ 0.25
4,TGMY,12.7
5,STMY,12.6
6,TKMY,24
7,AIMY,6.62
8,KYMY,≤ 0.25
9,PTMY,≤ 0.25
10,AGMY,20
11,HKMY,≤ 0.25
12,NGMY,≤ 0.25
13,ADMY,0.253
14,SWMY,≤ 0.25
15,ICMS,2.8
16,QRAT,≤ 0.25
17,FCCR,≤ 0.25
18,DASH,≤ 0.25
19,RNKS,≤ 0.25
20,WIMY,≤ 0.25
21,YTMY,≤ 0.25
22,TSMY,12.3
23,ATMY,7.37
24,CTMY,42.4

row,Variant,enrichment ratio
1,TGME,≤ 0.25
2,AEME,29.5
3,NSMY,≤ 0.25
4,KSMY,≤ 0.25
5,AEYE,≤ 0.25
6,NEMY,≤ 0.25
7,AEMY,20.4
8,NYYK,≤ 0.25
9,IYHP,≤ 0.25
10,HPGR,≤ 0.25
11,EGAD,≤ 0.25
12,VQVR,≤ 0.25
13,KMTK,≤ 0.25
14,RCAP,≤ 0.25
15,FMFM,≤ 0.25
16,EEMC,≤ 0.25
17,VYMC,0.507
18,VPMC,≤ 0.25
19,SRMC,≤ 0.25
20,VEMC,15.7
21,ITMC,≤ 0.25
22,MEMC,4.97
23,IEMC,12.9
24,TEMC,18.9

row,Variant,enrichment ratio
1,TYMC,≤ 0.25
2,VCMC,1.73
3,TCMC,24.2
4,DVLN,≤ 0.25
5,IGSC,≤ 0.25
6,SHAH,5.87
7,VCLL,6.51
8,FKPV,≤ 0.25
9,SLMC,3.3
10,NEMC,≤ 0.25
11,SYMC,≤ 0.25
12,QEMC,≤ 0.25
13,SPMC,≤ 0.25
14,SIMC,19.4
15,SEMC,18
16,YAMC,≤ 0.25
17,TAMC,14.6
18,SCMC,12.6
19,KAMC,≤ 0.25
20,KYMC,≤ 0.25
21,KIGP,≤ 0.25
22,VITT,≤ 0.25
23,TPNM,≤ 0.25
24,YGCE,≤ 0.25

row,Variant,enrichment ratio
1,NYTT,≤ 0.25
2,FHLQ,≤ 0.25
3,ESME,≤ 0.25
4,VRRK,≤ 0.25
5,PKDY,≤ 0.25
6,VMIQ,≤ 0.25
7,YFFH,≤ 0.25
8,WWTW,≤ 0.25
9,GPQA,≤ 0.25
10,SAMC,18.1
11,IIMC,≤ 0.25
12,STMC,8.81
13,EEMP,≤ 0.25
14,QQNV,≤ 0.25
15,YMKP,≤ 0.25
16,NNQM,30
17,TNQM,14.3
18,NNCK,≤ 0.25
19,KMQM,≤ 0.25
20,HAQM,≤ 0.25
21,TMQM,12.8
22,LNQM,≤ 0.25
23,MNQM,≤ 0.25
24,TWQM,≤ 0.25
